# Only some compounds are listed: those with a hit (about 21% of all), similar ones and a draw of the others.
# CHX counter – Cycloheximide Counterscreen for Small Molecule Inhibitors of Shiga Toxin | cell reporter, cycloheximide protein synthesis inhibition counterscreen | max response, % | 12% of 300,000 active | AID 2314, 2010; in the data active = max response mostly above about 13%, no sharp cut-off; inactive = mostly below about 14%; also: read at 38.3 µM for the half of the compounds with a filed dose
# Pf growth 48h – Primary qHTS for delayed death inhibitors of the malarial parasite plastid, 48 hour incubation; P. falciparum luciferase growth in erythrocytes, 48 h; Potency, µM (titrated, usually from 28.7 µM), actives largely listed as inhibitors; 5.9% of 310,000 active; AID 504832, 2011
#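 Erythrocytes infected with P. falciparum carrying an integrated firefly luciferase reporter (2% hematocrit, 0.1% parasitemia final) were exposed to compounds in RPMI 1640 with 0.5% Albumax at 37 C, 5% CO2. Growth inhibition was scored as reduced luminescence.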
# Pf growth 96h – Primary qHTS for delayed death inhibitors of the malarial parasite plastid, 96 hour incubation; P. falciparum luciferase reporter growth, 96 h; Potency, µM (highest dose often 28.7 µM), most hits filed as inhibitors; 6.9% of 320,000 active
#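 Infected RBCs, 2% Hct / 0.05% parasitemia final; luciferase-reporter P. falciparum; cpd 96 h, 37 C, 5% CO2; luciferase detection reagent; luminescence.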
# Shiga toxin inh – A qHTS for Small Molecule Inhibitors of Shiga Toxin; AID 2315, 2010; inhibition, % at 38.7 µM; Vero cells, Shiga toxin protein synthesis inhibition reporter; 9.2% of 290,000 active; in the data active = inhibition mostly above about 28%, no sharp cut-off; inactive = mostly below about 43%
# SARS PLpro yeast – qHTS of Yeast-based Assay for SARS-CoV PLP. S. cerevisiae expressing SARS-CoV PLpro, growth rescue. Potency, µM (highest dose often 32.9 µM), usual class: activators. 0.19% of 330,000 active; calls by dose curve; also: nearly all actives have a fitted effect of over 55% in size
# NS1 inh – qHTS Assay for Inhibitors of Influenza NS1 Protein Function; Potency, µM (highest dose often 46.1 µM); 0.4% of 270,000 active; calls by dose curve; also: actives are rising curves; nearly all actives have a fitted effect of over 50% in size
#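 In this qHTS, NS1 from influenza A is expressed in budding yeast, where it slows growth. Cells are switched from glucose to 2% galactose medium (pH 6.0, -URA), treated with compound, and growth recovery is read at OD600.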
# Hits are given with their value; 0 = inactive; ? = inconclusive; - = no result given; [ ] = dose if it differs, or a comment. Unless noted, calls follow the shape of the dose curve; as a rule, active = well fitted inhibition curve with a large enough effect; inconclusive = small, poorly fitted or top-dose-only effect, or another doubt; inactive = no such curve, though single readings can be large or run the other way.
SMILES,CHX counter,Pf growth 48h,Pf growth 96h,Shiga toxin inh,SARS PLpro yeast,NS1 inh
Cc1ccccc1OCC(=O)NC1CCCCCCC1,0,0,0,59,0,0
CC(C)c1ccc(Nc2nc(Cl)nc(NCc3ccco3)n2)cc1,0,?,?,0,0,0
S=C(NC1CCCCC1)N(CCc1ccccc1)CCc1ccccc1,0,?,?,0,0,0
CN1C2CCC1/C(=C\c1ccccc1)C(=O)/C2=C\c1ccccc1,0,1µM,?,0,0,0
O=C(COC(=O)c1ccccc1O)NCCC1=CCCCC1,46.6,0,0,89.6,0,-
CCCCn1c(-c2ccccc2)cnc1SCC(=O)NCCc1ccc(OC)c(OC)c1,21,0,0,132,0,0
CNc1ccc(Br)cc(C(=O)/C=C/c2ccc3c(c2)OCO3)c1=O,24.9,0,?,0,0,0
CCOC(=O)N1CCC(NC(=O)c2cc(C(=O)Nc3cccc(OC)c3)ccc2CO)CC1,0,-,-,0,0,0
CCC1(C(=O)c2ccc(Cl)cc2)C2c3ccccc3OC(=O)C21C(=O)Nc1ccccc1 (stereo not drawn),0,0,0,0,0,?
CN(Cc1ccccc1)C(=O)COc1ccc(C(C)(C)C)cc1,27,0,0,57,0,0
COc1ccc(C(=O)CSc2n[nH]c(C)n2)cc1[N+](=O)[O-],0,0[5.75 µM],0[5.75 µM],0,0,-
CC1(C)CC(=O)C2=C(C1)N1C(=C(C#N)C2c2ccccc2Cl)N=C(N)c2ccccc21 (stereo not drawn),0,13.1µM,0,0,0,0
CC1(C)Cc2c(cnn2-c2ccccc2)C(NC(=O)C2(C(N)=O)CC2)C1 (stereo not drawn),0,9.3µM,0,0,0,0
Cn1cc([C@@H]2C[C@H]3CN(C4CCCC4)C(=O)[C@]34CCCN24)c(-c2ccccc2)n1,0,5.22µM,0,0,0,0
COC(=O)CNC(=O)CN1C(=O)N(c2cccc(Cl)c2)C(N(O)C(=O)Nc2cccc(Cl)c2)C1(C)C (stereo not drawn),0,0,0,0,0,0
CCOC(=O)C1=C(C)N(c2ccc(C)cc2)C(=O)/C1=C\c1ccc(O)c(OC)c1,0,?,0,0,0,0
Cc1ccc(Oc2cc(NN3CCCCC3)c([N+](=O)[O-])cc2[N+](=O)[O-])c([N+](=O)[O-])c1,0,0,?,0,0,0
O=C(Nc1ccccc1)Nc1ccc2ccccc2c1,52,0,0,81,0,0
O=C(/C=C/c1ccc(F)cc1)c1ccccc1Br,20,0,?,0,0,0
O=C(CCCOc1ccccc1)N1CCCCC1,55,-,0,0,0,0
Fc1ccccc1CNC(=S)NC1CCCCC1,0,0,4.1µM,0,0,0
CN1C2CCC1CC(NC(=O)c1cc(Cl)cc3[nH]cnc13)C2 (stereo not drawn),0,?,?,-,0,0
Cc1ccc(S(=O)(=O)N/N=C\c2cn(-c3ccccc3)nc2-c2ccccc2)cc1,20,0,0,0,0,0
Nc1ccc2oc(-c3cccc4ccccc34)nc2c1,0,0,-,0,0,0
CN(CC(=O)Nc1ccccc1Br)C(=O)c1ccc(-c2ccc(Cl)cc2)o1,0,?,?,0,0,0
SMILES,CHX counter,Pf growth 48h,Pf growth 96h,Shiga toxin inh,SARS PLpro yeast,NS1 inh
COc1ccc(-c2nc(SC)n(C(=O)c3ccco3)n2)cc1,32.7,0,0,59.4,?,0
Cc1ccc(CNC(=O)CS(=O)(=O)c2ccccc2)cc1,26,0,0,0,0,0
CC1(C)N=C(N)NC(Nc2cccc(Br)c2)=N1,0,-,1.17µM,0,0,0
COC(=O)c1sc(NC(=O)c2ccoc2C)nc1C,26.1,0,0[5.75 µM],15.8,0,0
CN1C(=O)C(O)N=C(c2ccccc2)c2ccccc21 (stereo not drawn),0,0,0,0,0,0
CC(C)c1ccc(S(=O)(=O)N2CCC(C(=O)NCc3ccco3)CC2)cc1,-,3.3µM,2.6µM,-,0,-
COc1ccc(NC(=O)c2cc(-c3ccc(C)cc3O)n[nH]2)c(OC)c1,0,0[0.00184 µM],?,0,0,0
COc1ccccc1N1C(=O)CC(Sc2n[nH]c(-c3cccc(C)c3)n2)C1=O (stereo not drawn),0,0,0,0,0,0
COc1ccc(/C=N/NC(=O)c2ccc(COc3cccc4cccnc34)cc2)cc1OC,0,0,?,0,0,0
CCOc1ccc(NC(=O)CNC(=O)c2nn(-c3ccc(OC)cc3)c(=O)c3ccccc23)cc1,0,9.3µM,0,0,0,0
CCCc1ccc2oc(C(=O)NCCc3cnn(C)c3)c(C)c2c1,34.0,0,0,104.2,0,0
Nc1c(Cl)ncnc1N/N=C/c1ccnc2ccccc12,0,0,0,0,0,0
COc1ccc(-c2ccccc2)cc1NCc1ccccc1C,44,0,?,0,0,0
CCc1ccccc1OCC(=O)Nc1cccc(S(=O)(=O)NCc2ccco2)c1,-,?,?,-,0,-
Cc1ccc(CNC(=O)CCS(=O)(=O)c2ccc(Br)cc2)cc1,0,0,?,0,0,-
COc1ccc(NC(=O)C(c2cc3c(cc2[N+](=O)[O-])OCO3)N(C)C)cc1 (stereo not drawn),0,0,?,0,0,0
COC(=O)[C@H](Cc1ccc(O)cc1)NC(=O)Cn1cnc2c(NCc3ccccc3)ncnc21,-,-,-,-,0,-
O=C1CCCC2=C1C1c3ccccc3C(=O)N1c1ccc(C(=O)c3ccccc3)cc1N2 (stereo not drawn),0,2.3µM,0,0,0,0
Cc1ccc(NC(=O)c2cc3nc(C)cc(C)n3n2)cc1,47,-,0,101,0,0
CCCCCn1nc(C(=O)N(CCOC)c2c(N)n(CCCC)c(=O)[nH]c2=O)c2ccccc2c1=O,-,?,0,-,-,-
CC(=O)O[C@H]1CC[C@@]2(C)[C@@H](CC[C@H]3[C@H]2CC(=O)[C@@]2(C)[C@@H]3C[C@H]3CC(C)=CC(=O)[C@H]32)C1,-,-,-,-,-,0
COc1cccc(/C=N/NC(=O)c2cccs2)c1,47.0,0,0,127.0,0,0
COc1ccccc1NC(=O)c1sc2ncn(Cc3cccc4ccccc34)c(=O)c2c1C,0,0,9.28µM,0,0,0
COC(=O)C(CC(C)C)NC(=O)/C=C/c1ccccc1Cl (stereo not drawn),0,13µM,0,0,0,0
Cc1cc(OCc2cc(C(=O)NCCN3CCCCC3CO)no2)cc(C)c1Cl (stereo not drawn),0,0,?,0,0,0
